# Source: PubChem BioAssay (National Center for Advancing Translational Sciences (NCATS))
# Hits are enriched below; roughly 17% of the tested compounds scored in any of these assays.
# ClpP mod – qHTS Assay for Activators of ClpP; purified B. subtilis ClpP, FRET peptide cleavage, 20 min; AID 651965, 2013; Potency, µM (series often up to 57.5 µM), inactives show at the top dose activity change, negative = active; 1.9% of 340,000 active; ATP-dependent Clp protease proteolytic subunit (Bacillus subtilis (strain 168)), P80244; active = well fitted falling curve with a large enough effect; inconclusive = small, poorly fitted or top-dose-only effect; inactive = no such curve, though single readings can be large or run the other way; note: the source files actives as falling curves though it sought activators and does not explain the sign; nearly all actives have a fitted effect of over 65% in size
#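 Purified B. subtilis ClpP, 10 microg/mL final in Tris/HCl pH8 with KCl, BSA, glycerol and Tween-20, cleaved an Abz/nitrotyrosine-quenched decapeptide. Fluorescence (ex 320, em 430) was read at 0 and 20 min at room temperature. Delta was normalized to 5.8 microM ADEP and DMSO/no-enzyme controls.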
# TDP1 cell CPT – DT40-hTDP1 cell growth loss with CPT; Potency, µM (top dose mostly 46.2 µM), for the others: at the highest dose activity change, negative = growth inhibition, actives largely listed as inhibitors; 12% of 420,000 active; chicken DT40 Tdp1-/-;hTDP1 cells + 20 nM CPT, ATP luminescence, 48 h; note: % is set by controls: 0 for no effect and ±100 for the full control effect; nearly all actives have a fitted effect of over 55% in size
#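 Chicken DT40 Tdp1-/- cells complemented with human TDP1, 400 cells/well, exposed to compounds plus 20 nM camptothecin for at least 48 h at 37 C; viability read as ATP content by CellTiter-Glo luminescence.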
# TDP1 block – TDP1 (human) enzyme inhibition; Potency, µM (doses to about 130 µM), for the others: at the highest dose activity change, negative = inhibition, hits mostly inhibitors; 0.28% of 350,000 active; recombinant TDP1, AlphaScreen DNA substrate cleavage; Q9NUW8; note: % is set by controls: 0 for no effect and ±100 for the full control effect; nearly all actives have a fitted effect of over 40% in size
#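 Compounds were preincubated with Tdp1 (1 nM final) for 15 min at room temperature before substrate (15 nM final) started a 5 min reaction; beads (10 ug/ml final) were then added for 10 min before AlphaScreen detection.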
# TDP1 cell noCPT – qHTS for Inhibitors of human tyrosyl-DNA phosphodiesterase 1 (TDP1): qHTS in cells in absence of CPT; 15% of 420,000 active; AID 686978, 2013; Potency, µM (doses to about 46.2 µM), without a hit: top-dose activity change, negative = growth inhibition, hits mostly inhibitors; DT40 Tdp1-/- hTDP1 cells, no CPT, ATP luminescence, 48 h; note: % is set by controls: 0 for no effect and ±100 for the full control effect; nearly all actives have a fitted effect of over 55% in size
#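 A cellular qHTS used chicken DT40 cells lacking endogenous Tdp1 but carrying stably transfected human TDP1. Compounds were applied without camptothecin, and cell growth kinetics were judged by ATP-dependent luminescence after ≥48 hr.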
# Starred values were filed as active, the others as inactive; ? = inconclusive; · = not tested or not shown; [ ] = dose if it differs, or a comment. Unless noted, calls come from the whole dose curve; as a rule, active = well fitted curve in the direction sought with a large enough effect; inconclusive = small, poorly fitted or top-dose-only effect, or another doubt; inactive = no such curve, though single readings can be large; an effect the other way counts as inactive or inconclusive. Potency is the fitted concentration of half-maximal effect.
SMILES,ClpP mod,TDP1 cell CPT,TDP1 block,TDP1 cell noCPT
CS(=O)(=O)c1ccc(C(=O)Nc2cc(S(C)(=O)=O)ccc2Cl)cc1,-1.4%,2.3%,5.5%,0.5%
Cc1ccc(SCc2[nH]nc3c2C(c2ccc(C)o2)C(C#N)=C(N)O3)cc1 (centres undefined),-1.3%,16.4µM*,7.4%,16.4µM*
O=C(NCCc1ccccc1)c1ccc(CSc2nc3cccnc3n2Cc2ccccc2F)cc1,4.5%,?,7.5%,9.2µM*
Clc1ccc(CON/C=N/c2ncnc3sccc23)cc1,-2.0%,11.6µM*,2.0%,11.6µM*
CC1C(=O)N(Cc2cn(CCC3OCCO3)nn2)CCS(=O)(=O)N1Cc1ccc(-c2ccc(Cl)cc2)cc1 (centres undefined),0.3%,3.66µM*,·,7.31µM*
COc1ccc(C(=O)NC(=S)Nc2ccc(CN3CCOCC3)cc2)cc1Cl,-0.7%,18.4µM*,10.0%,16.4µM*
CCOC(=O)C1=C(O)C(=O)N(Cc2ccccc2)CC1,·,-6.0%,·,-10.1%
CC(C)c1c(C(=O)NCC2(N3CCOCC3)CCCC2)cnn1-c1nccc(-c2cccs2)n1,·,1.3%[9.04 µM],·,-17.8%
COCCCNC(=O)C[C@@H]1C[C@@]2(C(=O)OC)CC(C)(C)CC=C2N(Cc2ccco2)C1=O,1.2%,-6.6%,·,-0.4%
O=C(CS(=O)(=O)c1ccccc1)Nc1ccc(N2CCOCC2)cc1,·,-6.6%,0.0%,-10.8%
O=C(Nc1ccc(S(=O)(=O)Nc2ccc(Cl)cc2)cc1)C1CCCO1 (centres undefined),-0.1%,15.8µM*,0.0%,12.6µM*
C[N+](C)(C)CCOP(=O)([O-])OP(=O)(O)OCC1OC(n2ccc(N)nc2=O)C(O)C1O (centres undefined),·,-6.8%,8.2%,2.5%
COc1ccc(S(=O)(=O)N2CCCCC2)cc1NC(=O)c1ccc2ccccc2n1,?,14.6µM*,5.5%,13µM*
COC(=O)c1ccc(/C=N/N2CCN(Cc3ccc(Cl)cc3)CC2)cc1,-5.4%,-9.9%,·,-24.8%
CC(C)(C)NC(=O)C(c1ccc(F)cc1)N(Cc1ccco1)C(=O)CCC(=O)Nc1ccccn1 (centres undefined),·,0.9%,4.7%[0.0935 µM],-1.5%
Cc1cc(C)cc(NC(=O)c2oc3ccccc3c2COc2ccccc2)c1,25.1µM*,?,-5.8%,20.6µM*
CCc1ccc(OCC2c3cc(OC)c(OC)cc3CCN2C(=O)COc2ccccc2)cc1 (centres undefined),-4.9%,?,7.8%,16.4µM*
Cc1ccc(-c2ccc(CN3C(C)C(=O)N(Cc4cn(CCC5OCCO5)nn4)CCS3(=O)=O)cc2)cc1 (centres undefined),-2.9%,16.4µM*,·,?
Cc1ccc(-c2cc(NC(=O)CSc3n[nH]c(N)n3)n(-c3ccccc3)n2)cc1,-1.3%,-12.4%,10.5%,?
CC(=O)Nc1ccc(-c2ccnc3c2CC(C(=O)NCc2ccccc2)O3)cc1 (centres undefined),5.2%,0.0231µM*,·,0.0184µM*
CN1CCN(C(=O)c2ccc(C3SCC(=O)N3Cc3ccco3)cc2)CC1 (centres undefined),0.4%,-6.2%,4.1%,-21.6%
CC(C)Cc1nc2cc(NS(=O)(=O)N(C)C)cc(C(=O)N3CCc4sccc4C3)c2n1C,·,5.1%,·,0.0%
Cc1cc(C)nc(NNS(=O)(=O)c2ccc(Cl)cc2)n1,0.9%,?,0.4%,-9.8%
CCOc1ccc(S(=O)(=O)Nc2nc3ccccc3nc2Nc2ccc(OC)cc2)cc1,-5.1%,-8.0%,·,-29.4%
CCC1CCCCN1C(=O)CSc1nc2ccsc2c(=O)n1Cc1ccccc1 (centres undefined),-0.3%,20.6µM*,6.0%,9.2µM*
SMILES,ClpP mod,TDP1 cell CPT,TDP1 block,TDP1 cell noCPT
Cc1cccc(C(=O)NC2CCN(CC(=O)Nc3ccccc3Cl)CC2)c1,0.8%,-0.3%,·,-5.2%
O=C(Nc1ccc2c(c1)OCCO2)c1cc(-c2ccccc2)nc2ccccc12,-8.3%,?,4.0%,23.1µM*
COc1ccc(Nc2nc3ccccc3nc2NS(=O)(=O)c2cccs2)cc1,-4.7%,?,9.3%,?
Cc1cc(NC(=O)c2ccc(-c3ccccc3F)o2)no1,·,?,6.3%,18.4µM*
CC(C)c1nc(Nc2nc3ccccc3o2)nc2c1CCCC2,·,·,2.6%,·
CCCCCc1nc(N)c(C#N)c(-c2ccco2)c1CCCC,25.1µM*,?,-1.9%,?
CCOC(=O)c1cnc2ccccc2c1Nc1ccc(N2CCOCC2)cc1,0.9%,?,·,-18.8%
CCOc1cc(N2CCOCC2)c(OCC)cc1NS(=O)(=O)c1ccc(Cl)s1,-1.7%,4.61µM*,?,2.91µM*
COc1ccc(-c2nnc(N3CCC(C)CC3)c3ccccc23)cc1,-0.8%,?,-7.8%,16.4µM*
OC(CN1CCC(Cc2ccc(F)cc2)CC1)c1ccc(Cl)cc1 (centres undefined),·,-2.3%,10.4%[56.1 µM],-27.3%
Cc1ccc(NC(=O)c2ccccc2Br)c(C(=O)c2ccccc2)c1,1.5%,-13.7%,-1.3%[12.3 µM],-29.7%
Cc1oc2cc3oc(=O)cc(C)c3cc2c1C,-0.3%,-18.0%,·,-12.7%
COC(=O)CC1C(C)(C)C(=O)C2CC3C4=CC(=O)OC(c5ccoc5)[C@]4(C)CCC3[C@@]1(C)C2=O (some centres undefined),·,1.9%,10.2%[56.1 µM],-5.0%
O=C(Nc1cc(Cl)ccc1O)c1snnc1-c1ccccc1,0.8%,13µM*,4.8%,16.4µM*
COc1ccccc1CNC(=O)c1cccn1-c1nnc(N2CCCCC2)s1,-4.1%,-29.9%,2.6%,-29.0%
COc1ccccc1NC(=S)NC1CCC(CC2CCC(NC(=S)Nc3ccccc3OC)CC2)CC1 (centres undefined),-1.6%,10.3µM*,6.9%,13µM*
O=C1c2ccccc2C(c2nc3ccccc3[nH]2)N1Cc1ccco1 (centres undefined),-9.1%,4.8%,·,-2.3%
F[B-](F)(F)c1cc2cc(Br)ccc2s1,0.3%,-13.1%,·,-20.8%
Cc1ccc(S(=O)(=O)NC(=O)Nc2ccc(N(C)C)cc2)cc1,0.2%,20.6µM*,15.7%,16.4µM*
